Inconclusive results are not listed. Activity calls are given as the source filed them. The call rests on the fitted dose curve; in most records, active means well fitted curve in the direction sought with a large enough effect; inconclusive means small, poorly fitted or top-dose-only effect, or another doubt; inactive means no such curve, though single readings can be large; an effect the other way counts as inactive or inconclusive.
Legend:
[1] = HPAF-II 24hr Apoptosis Induction qHTS against the NCATS CANVASS Library (AID 1347356); conditions: HPAF-II caspase-3/7 Caspase-Glo luminescence; series mostly up to 91.4 µM
Summary of the method: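 Using an 11-point qHTS format, HPAF-II cells in DMEM/10% FBS received compounds for 24 h; doxorubicin titration as control. Caspase-3/7 activity quantified by DEVD-luciferase luminescence.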

[2] = HEK293 18hr Apoptosis Induction qHTS against the NCATS CANVASS Library (AID 1347357); conditions: HEK293 caspase-3/7 Caspase-Glo luminescence; series mostly up to 91.4 µM
Summary of the method: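 Natural products applied to HEK293 for 18 hr; Caspase-Glo 3/7 readout.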

[3] = HPAF-II 12hr Apoptosis Induction qHTS against the NCATS CANVASS Library (AID 1347358); conditions: HPAF-II caspase-3/7 Caspase-Glo luminescence; series mostly up to 91.4 µM
Summary of the method: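 Twelve-hour compound exposure of HPAF-II cells in DMEM with 10% FBS, then luminescent Caspase-Glo 3/7 detection after 15 min at room temperature; doxorubicin control.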

[4] = HEK293 24hr Apoptosis Induction qHTS against the NCATS CANVASS Library (AID 1347359); conditions: HEK293 caspase-3/7 activation, Caspase-Glo luminescence; series mostly up to 91.4 µM
Summary of the method: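 Caspase-3/7 activation measured as luminescence from the DEVD-based Caspase-Glo reagent, 15 min at room temperature, following 24-hour compound treatment of HEK293 cells.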

[5] = HPAF-II 18hr Apoptosis Induction qHTS against the NCATS CANVASS Library (AID 1347360); conditions: HPAF-II caspase-3/7 luminescence; series mostly up to 91.4 µM
Summary of the method: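 Luminescent DEVD-substrate signal, proportional to caspase activity, is measured in HPAF-II cells after 18-hour treatment across a concentration series; doxorubicin serves as control.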

[6] = HEK293 12hr Apoptosis Induction qHTS against the NCATS CANVASS Library (AID 1347361); conditions: HEK293 caspase-3/7 Caspase-Glo luminescence; series mostly up to 91.4 µM
Summary of the method: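 Luminescent caspase-3/7 signal, proportional to enzyme activity, was recorded from HEK293 cultures in DMEM + 10% FBS treated for 12 hours with titrated natural products (11 points). Doxorubicin (0.1nM - 4uM) served as control.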

[7] = target: Luciferin 4-monooxygenase (Photinus pyralis) (UniProt P08659); test: Firefly luciferase counterscreen qHTS: Assay Interference Panel against the NCATS CANVASS Library (AID 1347363); conditions: purified firefly luciferase, luminescence inhibition, 5 min; series mostly up to 57.5 µM
Luciferin 4-monooxygenase (Photinus pyralis), sequence (P08659 whole entry, looked up): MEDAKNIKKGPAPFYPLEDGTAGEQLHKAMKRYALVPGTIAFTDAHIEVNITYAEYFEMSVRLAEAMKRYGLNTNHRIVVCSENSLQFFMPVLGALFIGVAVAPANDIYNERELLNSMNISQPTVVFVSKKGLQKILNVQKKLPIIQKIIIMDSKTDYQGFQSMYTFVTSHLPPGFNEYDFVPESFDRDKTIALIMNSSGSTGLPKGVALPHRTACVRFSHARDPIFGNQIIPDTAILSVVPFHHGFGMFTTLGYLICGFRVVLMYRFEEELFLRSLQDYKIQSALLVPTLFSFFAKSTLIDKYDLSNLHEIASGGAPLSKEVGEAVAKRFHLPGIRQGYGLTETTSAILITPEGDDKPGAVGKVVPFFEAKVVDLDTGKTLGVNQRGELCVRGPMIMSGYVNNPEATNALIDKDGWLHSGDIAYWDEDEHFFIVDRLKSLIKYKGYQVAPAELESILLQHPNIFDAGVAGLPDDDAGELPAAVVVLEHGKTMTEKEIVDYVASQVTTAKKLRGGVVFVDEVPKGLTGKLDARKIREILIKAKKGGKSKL
Summary of the method: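 Luminescence inhibition readout: compounds (11-point qHTS) sat 15 min at room temperature with substrate mix (0.013 mM luciferin and ATP), then firefly luciferase was added and signal read 5 min later.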

[8] = KB-8-5-11 Cancer Cell Toxicity qHTS against the NCATS CANVASS Library (AID 1347364); conditions: KB-8-5-11 MDR cells viability, CellTiter-Glo, 72 h; series mostly up to 46.1 µM; further: nearly all actives have a fitted effect of over 75% in size
Summary of the method: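 Luminescent ATP signal (CellTiter-Glo, 10 min at room temperature) measured cell survival of KB-8-5-11 after 72 hr compound treatment. For confirmation, the cells were also grown with 1uM tariquidar.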

[9] = SDT Cancer Cell Toxicity qHTS against the NCATS CANVASS Library (AID 1347365); conditions: SDT dog glioma viability, ATP luminescence, 72 h; series mostly up to 91.4 µM; further: nearly all actives have a fitted effect of over 60% in size; further: potency means the concentration at half of the fitted maximal effect
Summary of the method: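 Canine SDT glioma cell toxicity was scored by ATP-dependent luminescence after a 72 hr incubation with an 11-point compound series.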

[10] = KB-3-1 Cancer Cell Toxicity qHTS against the NCATS CANVASS Library (AID 1347366); conditions: KB-3-1 viability, CellTiter-Glo luminescence, 72 h; series mostly up to 91.4 µM; further: nearly all actives have a fitted effect of over 75% in size
Summary of the method: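 Cytotoxicity toward KB-3-1 cells (500/well, DMEM + 10% FBS) was scored by CellTiter-Glo luminescence following 72 hr exposure at 37C, with bortezomib titrated as control.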

[11] = qHTS for ATAD5 Agonist screened against the NCATS CANVASS Library (AID 1347367); conditions: HEK293T ATAD5-luciferase reporter, luminescence, 16 h; series mostly up to 91.4 µM;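 further: luciferase reporter driven by ATAD5 which rises upon DNA damage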
Summary of the method: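 Genotoxicity was scored as increased ATAD5-luciferase luminescence in HEK293T after 16hr of exposure, with cell viability measured by fluorescence beforehand in the same well.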

[12] = MCF7 Cancer Cell Toxicity qHTS against the NCATS CANVASS Library (AID 1347369); conditions: MCF7 viability, ATP luminescence (CellTiter-Glo), 72 h; series mostly up to 46 µM
Summary of the method: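 This 72 hr qHTS scored MCF7 viability by CellTiterGlo luminescence, with 500 cells/well; bortezomib titration ran as control.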

[13] = qHTS for ATAD5 Antagonist screened against the NCATS CANVASS Library (AID 1347370); conditions: HEK293T-ATAD5-luc, 5-FUrd stimulated, luminescence, 16 h; series mostly up to 91.4 µM;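 further: HEK293T cells carrying an ATAD5 luciferase reporter co-treated with 10 µM 5-fluorouridine; nearly all actives have a fitted effect of over 65% in size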
Summary of the method: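 HEK293T-ATAD5 luc reporter, 2000 cells/well; 5hr attach; cpd + 10 uM 5-FUrd; 16hr 37C, 5% CO2. Readouts: CellTiter-Fluor fluorescence (1hr), then Amplite luciferase luminescence (30min RT).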

[14] = J3T Cancer Cell Toxicity qHTS against the NCATS CANVASS Library (AID 1347371); conditions: J3T dog glioma viability, ATP luminescence, 72 h; series mostly up to 46.1 µM
Summary of the method: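 ATP-based cytotoxicity in canine J3T cells: 72 hr exposure at 37C, 11-point titration, CellTiterGlo luminescent detection.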

[15] = target: Nuclear receptor subfamily 1 group I member 3 (Homo sapiens) (UniProt Q14994); test: qHTS for Constitutive Androstane Receptor (CAR) Antagonist screened against the NCATS CANVASS Library (AID 1347372); conditions: HepG2-hCAR-CYP2B6 luciferase, CITCO-stimulated antagonist mode; series mostly up to 91.4 µM;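 further: cells stimulated with 50 nM CITCO agonist so inhibition reflects antagonism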
Nuclear receptor subfamily 1 group I member 3 (Homo sapiens), sequence (Q14994 whole entry, looked up): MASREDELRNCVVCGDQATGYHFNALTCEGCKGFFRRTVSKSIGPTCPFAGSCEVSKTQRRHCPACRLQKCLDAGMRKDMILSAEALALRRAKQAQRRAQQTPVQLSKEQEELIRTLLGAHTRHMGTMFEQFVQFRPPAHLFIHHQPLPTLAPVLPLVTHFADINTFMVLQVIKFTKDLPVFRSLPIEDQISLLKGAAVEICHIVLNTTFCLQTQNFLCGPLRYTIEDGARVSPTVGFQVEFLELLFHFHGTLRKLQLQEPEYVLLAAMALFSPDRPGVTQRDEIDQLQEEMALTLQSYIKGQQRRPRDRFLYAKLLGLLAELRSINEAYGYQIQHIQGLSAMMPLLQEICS
Summary of the method: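 Antagonist mode: compound added alongside 50 nM CITCO to HepG2-hCAR-CYP2B6 reporter cells, 24hr at 37C. Viability by CellTiter-Fluor fluorescence, then CAR-driven luciferase by ONE-Glo luminescence.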

[16] = target: Nuclear receptor subfamily 1 group I member 3 (Homo sapiens) (UniProt Q14994); test: qHTS for Constitutive Androstane Receptor (CAR) Agonist screened against the NCATS CANVASS Library (AID 1347373); conditions: HepG2-hCAR-CYP2B6 luciferase reporter, ONE-Glo luminescence; series mostly up to 91.4 µM;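 further: every well also contained 1.5 µM PK11195 alongside the test compound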
Summary of the method: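 In an 11-point concentration series, compounds were incubated 24hr with HepG2 cells carrying hCAR and a CYP2B6-2.2kb reporter, with PK11195 at 1.5uM final. A CellTiter-Fluor viability read preceded the ONE-Glo luminescence read.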

[17] = 10-beta competent E. coli microbial cell viability qHTS against the NCATS CANVASS Library (AID 1347376); conditions: E. coli 10-beta viability, BacTiter-Glo ATP luminescence, overnight; series mostly up to 91.4 µM
Summary of the method: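 Overnight 37C exposure of 10-beta E. coli (0.2 OD) to an 11-point concentration series; ATP-based luminescence after 20 min room-temperature reagent incubation; daunomycin as control.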

[18] = qHTS for H2AX Agonists against the NCATS CANVASS Library (AID 1347378); conditions: CHO-K1 H2AX phosphorylation, HTRF TR-FRET, 3 h; series mostly up to 76.9 µM;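 further: phospho-H2AX S139 level in CHO-K1 lysates by TR-FRET emission ratio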
Summary of the method: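 Signal is the 665/620 nm emission ratio from europium cryptate and d2 antibody pair, rising with S139-phosphorylated H2AX. CHO-K1 cells saw test agents for 3 hr at 37C; detection ran 24 hr at room temperature.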

[19] = tested on: NAD(P)H diaphorase (Clostridium kluyveri); test: Diaphorse counterscreen qHTS: Assay Interference Panel against the NCATS CANVASS Library (AID 1347362); conditions: Diaphorase enzyme, resazurin to resorufin fluorescence; series mostly up to 114 µM
Summary of the method: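 Counterscreen for coupling-enzyme interference: resorufin fluorescence from resazurin/NADH turnover, read after 5 min at room temperature. Compounds were tested over an 11-point series after 15 min dark preincubation with diaphorase in PBS-Tween.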

[20] = G06 Cancer Cell Toxicity qHTS against the NCATS CANVASS Library (AID 1347368); conditions: G06 dog glioma cells, viability ATP luminescence, 72 h; series mostly up to 91.4 µM; further: nearly all actives have a fitted effect of over 60% in size
Summary of the method: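 Quantitative HTS in G06 cells (dog glioma): 72 hr treatment, 11 concentrations, then ATP-based luminescent viability readout; bortezomib 0.1 nM–4.6 uM final as reference.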

Measured: Potency

CC(=O)NCCc1c[nH]c2ccc(O)cc12
inactive: [1] | [2] | [3] | [4] | [5] | [6] | [7] | [8] | [10] | [11] | [12] | [13] | [14] | [15] | [16] | [17] | [18]
active: [9] 1480 nM

O=C(O)Cc1c[nH]c2ccc(O)cc12
inactive: [1] | [2] | [3] | [4] | [5] | [6] | [19] | [7] | [8] | [9] | [10] | [11] | [20] | [12] | [13] | [14] | [15] | [16] | [17] | [18]
